Results on six molecules are retold here after PubChem BioAssay (NCATS).

Test [1] deals with Estrogen receptor (Homo sapiens) (UniProt P03372). The test can be described thus: qHTS assay for small molecule antagonists of estrogen receptor alpha signaling (AID 588513; active = well fitted curve in the direction sought with a large enough effect in the signal ratio, with a control signal flat, not every such curve was filed as active; the % refers to the signal ratio; note: potency is the fitted concentration of half-maximal effect). The procedure, abridged: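 ER-alpha-UAS-bla GripTite HEK 293 cells in medium with 2% charcoal/dextran-treated FBS were preincubated 4 h at 37 C, dosed with compound (1:2 titration), stimulated with 0.5nM 17-beta-estradiol for 18 h, then read by CCF4 beta-lactamase fluorescence.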
A general note: Quantitative high-throughput screening tests each substance at several concentrations.

Test [2] has the same target. The test can be described thus: qHTS assay for small molecule agonists of estrogen receptor alpha signaling (AID 588514).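 Note: 0% = vehicle only and 100% = reference agonist; nearly all actives have a fitted effect of over 70% in size.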 The procedure, abridged:
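Cells were plated at 5000/well, incubated 4 hrs at 37 C, dosed with compound titration series, incubated 18 hrs at 37 C, loaded with CCF4 dye for 2 hrs at RT, then fluorescence was read.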

Test [3] has as its target Glucocorticoid receptor (Homo sapiens) (UniProt P04150). The test can be described thus: qHTS assay for small molecule antagonists of glucocorticoid receptor signaling (AID 588533; active = well fitted inhibition curve with a large enough effect in the signal ratio, with a control signal flat, not every such curve was filed as active; the % refers to the signal ratio;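 note: cells stimulated with 2 nM dexamethasone as agonist; % is set by controls: 0 for no effect and ±100 for the full control effect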). In a few lines:
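Antagonist-mode qHTS: compound titrations added to GRE-bla HeLa cells, then dexamethasone 2 nM final; 18 h, 37 C. CCF4 FRET fluorescence normalized to dexamethasone and DMSO; IC50 from Hill fit.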

For test [4], the target named is Peroxisome proliferator-activated receptor delta (Homo sapiens) (UniProt Q03181). The test can be described thus: qHTS assay for small molecule agonists of peroxisome proliferator-activated receptor delta signaling (AID 588534).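 Note: 0% = DMSO basal wells and 100% = positive control agonist at 10 µM.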 The procedure, abridged: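 Fluorescence from CCF4 substrate cleavage by beta-lactamase reporter, read 2 hrs at RT, measured agonist activity. Compounds were tested with 18 hrs exposure at 37 C. Concentration-response data fitted to Hill equation.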

The target in test [5] is Peroxisome proliferator-activated receptor gamma (Homo sapiens) (UniProt P37231). The test can be described thus: qHTS assay for small molecule agonists of peroxisome proliferator-activated receptor gamma signaling (AID 588536; active = well fitted curve in the direction sought with a large enough effect in the signal ratio, with a control signal flat, not every such curve was filed as active; the % refers to the signal ratio;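 note: 0% = DMSO basal wells and 100% = rosiglitazone at 2 µM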). The procedure, abridged: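 Ratiometric blue/green fluorescence (405 nm excitation; 460 and 530 nm emission) from CCF4-loaded HEK293 reporter cells serves as signal. Exposure to test compounds lasts 16 h at 37 C in medium containing 1% charcoal/dextran-treated serum.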

Test [6] has the same target. The test can be described thus: qHTS assay for small molecule antagonists of peroxisome proliferator-activated receptor gamma signaling (AID 588537; active = well fitted inhibition curve with a large enough effect in the signal ratio, with a control signal flat, not every such curve was filed as active; the % refers to the signal ratio;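 note: reporter cells co-stimulated with 50 nM rosiglitazone agonist during compound treatment; % of control where 0% means no effect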). In a few lines:
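We seeded GeneBLAzer HEK293 reporter cells at 3000 per well, allowed 6-6.5 h attachment at 37 C, then co-treated with test compound titrations and 50 nM rosiglitazone overnight (16 h). Inhibition was quantified from 460/530 nm emission ratios.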

Test [7] concerns the target Vitamin D3 receptor (Homo sapiens) (UniProt P11473). The test can be described thus: qHTS assay for small molecule antagonists of vitamin D receptor signaling (AID 588541).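 Note: receptor activated by calcitriol during compound treatment; series mostly up to about 77 µM; % is set by controls: 0 for no effect and ±100 for the full control effect.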 The procedure, abridged: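 VDR-UAS-bla HEK293T cells (2000/well, 2% charcoal-stripped FBS) were treated with titrated compounds plus 1-alpha,25-dihydroxyvitamin D3 (50 nM or 3 nM final) for 16 h at 37 C. CCF4 beta-lactamase fluorescence was read; Hill fits gave IC50.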

A short description of test [8]: qHTS assay for small molecule agonists of retinoid X receptor alpha signaling (AID 588544).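 For activation: 0% = DMSO basal wells and 100% = reference agonist.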 The following applies: HEK293T RXRa-UAS-bla, beta-lactamase reporter, 18 h; 530 nm emission.
The target of test [9] is Retinoic acid receptor RXR-alpha (Homo sapiens) (UniProt P19793). The test is described as above.
Test [10] has as its target Thyroid hormone receptor beta (Homo sapiens) (UniProt P10828). The test can be described thus: qHTS assay for small molecule agonists of thyroid hormone receptor beta signaling (AID 588545).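 Note: 0% = DMSO only and 100% = 10 nM T3.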 In a few lines:
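TR-UAS-bla GripTite HEK 293 cells (2500/well, medium with 2% charcoal/dextran FBS) were treated in agonist mode for 18 h at 37 C, titrated. Beta-lactamase was read by CCF4 ratio after 2 h; normalized to 10 nM T3 (100%) and DMSO, Hill-fitted for EC50 and efficacy.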

A short description of test [11]: qHTS assay for small molecule antagonists of retinoid X receptor alpha signaling (AID 588546; active = well fitted inhibition curve with a large enough effect in the signal ratio, with a control signal flat, not every such curve was filed as active; the % refers to the signal ratio;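 note: cells stimulated with 9-cis-retinoic acid as agonist; % is set by controls: 0 for no effect and ±100 for the full control effect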). Conditions: HEK293T RXRa-UAS-bla, beta-lactamase ratio, antagonist mode; measured here: W530 green channel, cytotoxicity proxy. In a few lines:
(§1)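 Beta-lactamase reporter inhibition, read as CCF4 fluorescence ratio (ex 405, em 460/530 nm) after 2 h at RT. HEK293T UAS-bla cells, 2500/well, were stimulated with 9-cis-RA at 500 or 100 nM final alongside test compound for 18 h at 37 C.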

The target in test [12] is Thyroid hormone receptor beta (Homo sapiens) (UniProt P10828). The test can be described thus: qHTS assay for small molecule antagonists of thyroid hormone receptor beta signaling (AID 588547; active = well fitted inhibition curve with a large enough effect in the signal ratio, with a control signal flat, not every such curve was filed as active; the % refers to the signal ratio). Conditions: TR-UAS-bla HEK293, beta-lactamase ratio, antagonist mode, 18 h. In a few lines: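 TR-UAS-bla GripTite HEK293 cells in 2% charcoal/dextran FBS medium were preincubated 4 h at 37 C, given compound (0.59 nM to 92 uM) plus 0.4 nM T3 (final) for 18 h, then CCF4 for 2 h at RT; Hill fit gave IC50.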

Test [13] can be described thus: qHTS assay for small molecule activators of the p53 signaling pathway (AID 651743; active = well fitted activation curve with a large enough effect in the signal ratio, not every such curve was filed as active; the % refers to the signal ratio; note: series mostly up to about 92 µM; % of control where 0% means no effect). Conditions: HCT-116 p53RE-bla, beta-lactamase FRET ratio, 16 h; activation: stronger effect = higher value. The procedure, abridged:
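Cell-based beta-lactamase reporter (p53 response elements, HCT-116 background). After a 5-hour preincubation, cells received compound for 16 hours at 37 C; substrate development ran 2 hours at room temperature.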

A short description of test [14]: qHTS assay for environmental chemicals that activate the Aryl hydrocarbon Receptor (AhR) signaling pathway (AID 651777; active = well fitted curve in the direction sought with a large enough effect; an effect the other way counts as inactive or inconclusive; note: % of control where 0% means no effect; nearly all actives have a fitted effect of over 15% in size). The following applies: 1A2-DRE human hepatoma cells, luciferase, 24 h; activation: stronger effect = higher value. In a few lines: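 Luminescence (One-Glo, 30 min, room temperature) reports AhR-driven luciferase in stably transfected human hepatoma cells bearing DRE and CYP1A2 promoter. Cells (1,200/well) were treated with compound for 24 hr at 37 C in qHTS format.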

In test [15] the target is Peroxisome proliferator-activated receptor alpha (Homo sapiens) (UniProt Q07869). The test can be described thus: qHTS assay for small molecule agonists of the peroxisome proliferator-activated receptor alpha (PPARalpha) signaling pathway (AID 651778; active = well fitted curve in the direction sought with a large enough effect; an effect the other way counts as inactive or inconclusive; note: % of control where 0% means no effect). Conditions: PathHunter PPARalpha complementation, chemiluminescence, 6 h; max response: stronger effect = higher value. In a few lines:
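Cells plated at 2,000/well and held overnight at 37 C, 5% CO2, then compound added by pin tool for 6 hr; after PathHunter detection reagent and 60 min at room temperature, chemiluminescence from enzyme complementation was read.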

Test [16] is described as follows: qHTS assay for small molecule agonists of the antioxidant response element (ARE) signaling pathway measured by Nrf2-dependant transcriptional activity (AID 720636; active = well fitted curve in the direction sought with a large enough effect in the repeat runs; an effect the other way counts as inactive or inconclusive; note: % of control where 0% means no effect). The procedure, abridged:
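Nrf2-dependent transcription read as ONE-Glo luciferase signal from ARE-luc HepG2 reporter cells after 16 hr compound treatment at 37 C, 5% CO2, in assay medium with 1% dialyzed FBS.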

A short description of test [17]: qHTS assay for small molecule agonists of the antioxidant response element (ARE) signaling pathway measured by Nrf2-dependant transcriptional activity - cell viability counter screen (AID 720653; active = well fitted curve in the direction sought with a large enough effect in the repeat runs; an effect the other way counts as inactive or inconclusive; note: % is set by controls: 0 for no effect and ±100 for the full control effect). The following applies: ARE-bla HepG2 viability, CellTiter-Glo ATP luminescence, 16 h; max response: stronger effect = lower value. The procedure, abridged:
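ARE-bla HepG2 cells (2,000/well) rested 5 hrs at 37C/5% CO2, then exposed to compounds in DMSO for 16 hrs. Viability was read in the same wells as intracellular ATP by luminescence, 30 min at room temperature after reagent addition.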

The nature of test [18]: qHTS assay for cell viability of HEK293 cells (AID 743288; active = well fitted curve in the direction sought with a large enough effect; an effect the other way counts as inactive or inconclusive; note: % is set by controls: 0 for no effect and ±100 for the full control effect; nearly all actives have a fitted effect of over 50% in size). Conditions: ATP luminescence (CellTiter-Glo), 18 h; max response: stronger effect = lower value. In a few lines:
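Parental HEK293 cells were seeded at 2,000 cells/well, rested at least 5 h at 37 C, then exposed to compounds in DMSO for 18 h at 37 C. Viability was read as ATP-dependent luciferase luminescence after 30 min at room temperature.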

Test [19] in a line: qHTS assay for cell viability of the p53RE-bla HCT-116 cell line (AID 743292; active = well fitted curve in the direction sought with a large enough effect; an effect the other way counts as inactive or inconclusive; note: % is set by controls: 0 for no effect and ±100 for the full control effect; nearly all actives have a fitted effect of over 55% in size). In a few lines: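 ATP-based luminescent viability (CellTiter-Glo, 30 min RT) after 16 h compound treatment at 37 C of p53RE-bla HCT-116 cells, seeded at 4,000 cells/well and rested 5 h before dosing.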
The target of test [20] is Retinoic acid receptor RXR-alpha (Homo sapiens) (UniProt P19793). The test can be described thus: qHTS assay for small molecule antagonists of retinoid X receptor alpha signaling (AID 588546).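 Note: cells stimulated with 9-cis-retinoic acid as agonist; % is set by controls: 0 for no effect and ±100 for the full control effect.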 Conditions: HEK293T RXRa-UAS-bla, beta-lactamase ratio, antagonist mode. The procedure, abridged: as §1

Inconclusive results are not listed. Active and inactive are the calls of the source. Unless noted, calls come from the whole dose curve.

Sequence of Thyroid hormone receptor beta (Homo sapiens) (P10828 whole entry, looked up): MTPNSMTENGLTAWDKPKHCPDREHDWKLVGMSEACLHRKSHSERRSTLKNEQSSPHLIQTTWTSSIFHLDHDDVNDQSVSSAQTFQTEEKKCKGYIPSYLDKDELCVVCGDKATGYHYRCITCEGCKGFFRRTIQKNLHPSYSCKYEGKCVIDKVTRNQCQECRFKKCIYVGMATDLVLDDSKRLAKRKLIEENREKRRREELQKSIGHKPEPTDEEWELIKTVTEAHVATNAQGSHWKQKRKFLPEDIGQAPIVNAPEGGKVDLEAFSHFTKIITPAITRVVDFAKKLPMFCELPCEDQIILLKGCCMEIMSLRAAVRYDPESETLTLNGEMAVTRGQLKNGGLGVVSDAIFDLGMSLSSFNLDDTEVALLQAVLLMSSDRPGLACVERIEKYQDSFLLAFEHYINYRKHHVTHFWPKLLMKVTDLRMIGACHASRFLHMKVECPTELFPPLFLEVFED
Sequence of Vitamin D3 receptor (Homo sapiens) (P11473 whole entry, looked up): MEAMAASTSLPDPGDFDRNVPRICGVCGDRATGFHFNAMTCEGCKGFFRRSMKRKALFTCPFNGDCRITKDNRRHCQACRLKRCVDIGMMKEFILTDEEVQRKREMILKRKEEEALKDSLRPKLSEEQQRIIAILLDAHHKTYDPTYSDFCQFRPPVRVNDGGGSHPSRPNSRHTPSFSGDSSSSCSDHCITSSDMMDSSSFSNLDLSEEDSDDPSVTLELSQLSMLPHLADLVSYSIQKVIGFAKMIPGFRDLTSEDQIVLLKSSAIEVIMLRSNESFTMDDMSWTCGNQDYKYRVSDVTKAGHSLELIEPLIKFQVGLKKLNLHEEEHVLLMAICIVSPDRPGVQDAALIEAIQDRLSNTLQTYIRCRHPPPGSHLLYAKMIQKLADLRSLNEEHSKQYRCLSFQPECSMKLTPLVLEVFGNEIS
Sequence of Peroxisome proliferator-activated receptor gamma (Homo sapiens) (P37231 whole entry, looked up): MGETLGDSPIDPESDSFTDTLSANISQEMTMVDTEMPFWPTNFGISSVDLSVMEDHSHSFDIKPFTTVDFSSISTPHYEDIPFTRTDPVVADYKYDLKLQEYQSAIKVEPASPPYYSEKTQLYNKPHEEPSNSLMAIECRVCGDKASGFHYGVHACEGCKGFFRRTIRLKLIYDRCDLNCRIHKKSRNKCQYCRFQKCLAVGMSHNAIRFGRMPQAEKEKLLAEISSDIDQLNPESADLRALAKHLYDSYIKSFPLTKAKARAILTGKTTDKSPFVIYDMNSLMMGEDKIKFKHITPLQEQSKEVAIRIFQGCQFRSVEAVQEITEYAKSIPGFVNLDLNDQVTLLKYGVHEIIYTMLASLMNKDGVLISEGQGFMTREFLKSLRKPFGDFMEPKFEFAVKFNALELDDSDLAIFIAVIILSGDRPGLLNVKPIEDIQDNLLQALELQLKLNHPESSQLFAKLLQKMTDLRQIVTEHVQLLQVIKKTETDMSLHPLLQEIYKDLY
Sequence of Peroxisome proliferator-activated receptor alpha (Homo sapiens) (Q07869 whole entry, looked up): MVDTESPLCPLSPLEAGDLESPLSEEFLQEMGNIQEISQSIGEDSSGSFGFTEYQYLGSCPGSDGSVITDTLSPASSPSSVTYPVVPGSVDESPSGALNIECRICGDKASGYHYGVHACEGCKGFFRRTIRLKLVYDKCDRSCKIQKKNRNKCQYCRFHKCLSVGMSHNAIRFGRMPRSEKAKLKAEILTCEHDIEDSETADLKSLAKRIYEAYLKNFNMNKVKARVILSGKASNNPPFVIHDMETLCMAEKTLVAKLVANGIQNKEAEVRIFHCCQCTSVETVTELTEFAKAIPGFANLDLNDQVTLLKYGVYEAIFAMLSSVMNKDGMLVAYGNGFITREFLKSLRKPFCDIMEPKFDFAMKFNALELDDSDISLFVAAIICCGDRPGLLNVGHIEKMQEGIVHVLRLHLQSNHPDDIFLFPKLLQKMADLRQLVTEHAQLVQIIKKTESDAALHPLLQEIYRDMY
Sequence of Estrogen receptor (Homo sapiens) (P03372 whole entry, looked up): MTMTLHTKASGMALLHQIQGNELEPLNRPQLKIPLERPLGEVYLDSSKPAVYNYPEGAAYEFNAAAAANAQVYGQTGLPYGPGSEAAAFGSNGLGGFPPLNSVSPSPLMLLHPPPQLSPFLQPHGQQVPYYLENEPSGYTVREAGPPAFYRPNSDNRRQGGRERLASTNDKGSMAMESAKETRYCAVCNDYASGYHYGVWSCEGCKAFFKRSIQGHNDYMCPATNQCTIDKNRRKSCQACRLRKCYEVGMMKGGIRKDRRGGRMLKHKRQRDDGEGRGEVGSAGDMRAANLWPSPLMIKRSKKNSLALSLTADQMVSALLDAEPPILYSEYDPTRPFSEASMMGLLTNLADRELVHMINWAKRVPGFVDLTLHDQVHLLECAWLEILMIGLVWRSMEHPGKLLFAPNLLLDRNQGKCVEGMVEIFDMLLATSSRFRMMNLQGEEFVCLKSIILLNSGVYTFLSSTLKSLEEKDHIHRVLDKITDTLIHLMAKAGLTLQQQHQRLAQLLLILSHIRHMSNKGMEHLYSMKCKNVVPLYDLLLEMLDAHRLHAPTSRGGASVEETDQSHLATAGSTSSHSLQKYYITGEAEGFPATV
Sequence of Glucocorticoid receptor (Homo sapiens) (P04150 whole entry, looked up): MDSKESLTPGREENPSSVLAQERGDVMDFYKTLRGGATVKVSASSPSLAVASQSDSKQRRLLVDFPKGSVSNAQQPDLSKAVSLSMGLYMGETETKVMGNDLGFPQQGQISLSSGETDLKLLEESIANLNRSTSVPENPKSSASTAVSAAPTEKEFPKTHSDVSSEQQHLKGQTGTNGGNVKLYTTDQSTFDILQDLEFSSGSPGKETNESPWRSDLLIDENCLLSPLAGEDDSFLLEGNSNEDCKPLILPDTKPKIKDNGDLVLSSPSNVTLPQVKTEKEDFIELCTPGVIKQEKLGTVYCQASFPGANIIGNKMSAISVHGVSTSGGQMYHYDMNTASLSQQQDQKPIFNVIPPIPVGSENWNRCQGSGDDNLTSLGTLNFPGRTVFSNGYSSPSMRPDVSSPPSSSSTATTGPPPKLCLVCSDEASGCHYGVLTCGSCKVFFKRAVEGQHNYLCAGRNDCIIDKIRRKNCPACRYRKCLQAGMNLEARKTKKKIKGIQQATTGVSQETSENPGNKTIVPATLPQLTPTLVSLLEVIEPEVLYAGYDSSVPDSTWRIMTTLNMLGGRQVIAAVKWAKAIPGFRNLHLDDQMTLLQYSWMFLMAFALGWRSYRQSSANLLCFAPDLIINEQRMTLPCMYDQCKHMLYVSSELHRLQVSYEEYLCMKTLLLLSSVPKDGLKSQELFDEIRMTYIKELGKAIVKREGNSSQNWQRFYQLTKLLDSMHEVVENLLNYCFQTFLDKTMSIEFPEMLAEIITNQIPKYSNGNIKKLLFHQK
Sequence of Retinoic acid receptor RXR-alpha (Homo sapiens) (P19793 whole entry, looked up): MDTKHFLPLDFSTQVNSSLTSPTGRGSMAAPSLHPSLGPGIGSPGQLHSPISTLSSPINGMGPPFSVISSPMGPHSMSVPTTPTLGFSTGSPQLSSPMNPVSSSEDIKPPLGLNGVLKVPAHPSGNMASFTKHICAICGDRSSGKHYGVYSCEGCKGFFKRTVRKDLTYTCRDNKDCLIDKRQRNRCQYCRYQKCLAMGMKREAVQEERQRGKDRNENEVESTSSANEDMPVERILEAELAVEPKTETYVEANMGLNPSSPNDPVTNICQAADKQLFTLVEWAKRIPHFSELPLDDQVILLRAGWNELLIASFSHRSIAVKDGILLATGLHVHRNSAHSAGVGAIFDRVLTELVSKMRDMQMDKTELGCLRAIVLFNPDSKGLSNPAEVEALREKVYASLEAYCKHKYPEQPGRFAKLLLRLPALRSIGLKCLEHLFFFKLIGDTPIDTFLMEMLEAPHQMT
Sequence of Peroxisome proliferator-activated receptor delta (Homo sapiens) (Q03181 whole entry, looked up): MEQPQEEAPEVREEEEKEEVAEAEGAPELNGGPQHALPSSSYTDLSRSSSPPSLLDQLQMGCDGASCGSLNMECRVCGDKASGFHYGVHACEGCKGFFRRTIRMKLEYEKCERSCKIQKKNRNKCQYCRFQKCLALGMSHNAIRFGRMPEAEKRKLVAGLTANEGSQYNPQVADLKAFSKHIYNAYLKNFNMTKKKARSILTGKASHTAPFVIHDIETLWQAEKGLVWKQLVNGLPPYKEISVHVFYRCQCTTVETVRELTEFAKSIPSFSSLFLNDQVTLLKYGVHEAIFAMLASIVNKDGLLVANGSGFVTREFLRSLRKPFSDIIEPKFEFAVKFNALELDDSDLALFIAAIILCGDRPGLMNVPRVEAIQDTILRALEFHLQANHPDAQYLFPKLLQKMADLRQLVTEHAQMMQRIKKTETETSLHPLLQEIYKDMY

As for `CCCCC(CC)CO[N+](=O)[O-]` (stereo not given), the Potency entry in test [1], in [2], in test [3], in test [5], in test [6] and in test [7] was “inactive” in each case. For the same molecule, the Potency result in [9], in [10], in test [16] and in test [19] was “inactive” each time. The molecule was called inactive in [4]. Besides, the max response in test [8] is -0.882%; in test [11], -8.14%; in [15], -0.348% (inactive); in [17] it was -12.3% (inactive); in test [18], 3.43% (inactive). Further, the activity change % (negative = inhibition) in [12] is -3.31% (inactive). Besides, the activation is -4.18% (inactive) in test [13] and 2.43% (inactive) in test [14].

For `CCOP(OCC)OCC`, the Potency entry in [1], in [2], in [5], in test [6], in test [9] and in [10] was “inactive” each time. Also, the max response was -0.591% in [8]; -5.06% in test [11]; -9.86% (inactive) in [20]; -4.24% (inactive) in test [17]; 0.538% (inactive) in test [18]. Moreover, the activity change % (negative = inhibition) in [12] was 9.21% (inactive). Also, the activation was 0.684% (inactive) in [13] and 1.72% (inactive) in test [14].

`c1cc[n+]2c(c1)-c1cccc[n+]1CC2`: the Potency in [1] is 25.1 µM [inhibitor] (active). The Potency entry in test [2], in test [3], in [5], in [6], in test [7] and in test [9] was “inactive” each time. Also, the Potency result in [10] was “inactive”. For the same molecule, the outcome in [4] was inactive. Besides, the max response in [8] was -27.8%; in test [11], 2.2%; in [20], -20.8% (inactive); in [17], 1.16% (inactive). For the same molecule, the activity change % (negative = inhibition) in test [12] was 10.8% (inactive). Moreover, the activation in test [14] was -0.462% (inactive).

Regarding `COc1cc(Cl)c(OC)cc1Cl`, the Potency result in test [1], in test [2], in test [3], in [5], in test [6] and in [7] was “inactive” in each case. Further, the Potency entry in test [9], in test [10] and in test [19] was “inactive” each time. Also, the activity change % (negative = inhibition) in [12] is 4.96% (inactive). The activation was -1% (inactive) in test [13] and -2.48% (inactive) in test [14]. In addition, the max response in [15] is -0.244% (inactive); in test [17], -1.62% (inactive); in test [18], -14.2% (inactive).

For `C=C(C)CN(CC)c1c([N+](=O)[O-])cc(C(F)(F)F)cc1[N+](=O)[O-]`, the Potency result in test [1], in test [2], in test [5], in test [6], in [7] and in test [9] was “inactive” throughout. Besides, the Potency result in test [10], in test [16] and in test [19] was “inactive” in each case. Also, in test [4], the molecule was classed as inactive. For the same molecule, the max response in test [11] was -6.07%; in [20], 1.05% (inactive); in [15] it was 0.658% (inactive); in test [17], 5.45% (inactive); in [18], -3.14% (inactive). Also, the values for the activation in [13] and in test [14] were 0.904% (inactive) and 1.28% (inactive), respectively.

Turning to `Cn1cc(-c2ccccc2)c(=O)c(-c2cccc(C(F)(F)F)c2)c1`, the Potency entry in test [1], in test [2], in test [3], in test [5], in [6] and in [10] was “inactive” each time. The Potency result in test [16] and in test [19] was “inactive” throughout. Further, the max response in test [11] was 0.227%; in [20] it was -21.3% (inactive); in test [15], 1.29% (inactive); in [17], -0.838% (inactive). In [12], the activity change % (negative = inhibition) is 1.65% (inactive). Besides, the values for the activation in test [13] and in test [14] were -5.34% (inactive) and 0.553% (inactive), respectively.
